Compounds without any hit were thinned out: in the full panel of roughly 83,000, 20% have a hit.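 The test compound was applied at a single concentration to cells in 96-well plates for 48 hours, and percent growth was recorded.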 Unmarked numbers belong to inactive results. Active and inactive are the calls of the source. Rule for the calls: active = growth percent below 10; inactive = the rest.

Test systems include SK-MEL-2 melanoma; EKVX NSCLC; SN12C renal; UO-31 renal; TK-10 renal; ACHN renal; CAKI-1 renal; A498 renal; MOLT-4 leukemia; RPMI-8226 leukemia; OVCAR-8 ovarian; OVCAR-5 ovarian; OVCAR-4 ovarian; SK-OV-3 ovarian; IGROV1 ovarian; OVCAR-3 ovarian; NCI/ADR-RES ovarian; CCRF-CEM leukemia; SR leukemia; HS 578T breast.
Holding throughout (assay): NCI-60 one-dose screen, 48 h (100 = growth as untreated, 0 = no growth, -100 = all killed)
What all share (conditions): 10 µM unless noted

For `Cn1ccc(Cc2cnc(N)s2)n1`, the growth in the assay with SK-MEL-2 melanoma is 97.4%; in the assay on EKVX NSCLC, 106%; in the assay on SN12C renal, 104%; in the assay on UO-31 renal it was 86.2%; in the assay on TK-10 renal, 88.7%; with ACHN renal it was 99.8%. The growth in the assay with CAKI-1 renal is 93.6%; with A498 renal, 94.2%; with MOLT-4 leukemia, 93.3%; with RPMI-8226 leukemia it was 101%; in the assay on OVCAR-8 ovarian it was 94.5%; with OVCAR-5 ovarian, 106%. The growth is 99.4% in the assay with OVCAR-4 ovarian; 99.7% in the assay with SK-OV-3 ovarian; 111% in the assay on IGROV1 ovarian; 106% with OVCAR-3 ovarian; 102% in the assay on NCI/ADR-RES ovarian.
With `CCn1c(Sc2nnc(Nc3ccccc3)s2)nc2c1c(=O)n(C)c(=O)n2C`, the growth in the assay on SK-MEL-2 melanoma was 130%; in the assay with EKVX NSCLC, 86.5%; in the assay on SN12C renal, 96.4%; with UO-31 renal, 73%; in the assay on TK-10 renal, 146%; in the assay on ACHN renal, 91%. Also, the growth in the assay with CAKI-1 renal was 93.9%; in the assay on CCRF-CEM leukemia, 117%; in the assay with MOLT-4 leukemia, 110%; in the assay with SR leukemia, 103%; with RPMI-8226 leukemia, 122%; in the assay on OVCAR-5 ovarian, 77.4%. The growth was 96.5% in the assay on OVCAR-4 ovarian; 91.4% in the assay on IGROV1 ovarian; 110% in the assay with OVCAR-3 ovarian; 99.3% with HS 578T breast; 89.6% in the assay on NCI/ADR-RES ovarian.
In the case of `CCCCN1CCN(c2ccc3nc(-c4ccc5nc(-c6ccc(OCC)c(OCC)c6)[nH]c5c4)[nH]c3c2)CC1`, the growth was 13.1% with SK-MEL-2 melanoma; 24.6% in the assay with EKVX NSCLC; 18.8% with SN12C renal; 74.4% in the assay with UO-31 renal; 57% with TK-10 renal; 12.7% in the assay on ACHN renal. Besides, the growth was 27.7% in the assay on CAKI-1 renal; -0.368% (active) in the assay on CCRF-CEM leukemia; -0.133% (active) in the assay with MOLT-4 leukemia; 14.3% in the assay on SR leukemia; -25.4% (active) with RPMI-8226 leukemia; -11.9% (active) in the assay with OVCAR-8 ovarian. Further, the growth was 37.7% with OVCAR-5 ovarian; -77.4% (active) in the assay with OVCAR-4 ovarian; 15.1% with IGROV1 ovarian; -87.3% (active) with OVCAR-3 ovarian; 35.2% in the assay with HS 578T breast; 73% in the assay with NCI/ADR-RES ovarian.
Turning to `Cc1nc(Nc2ccccn2)sc1C(=O)/C=C/c1ccc(Br)cc1`, the growth in the assay with SK-MEL-2 melanoma is 97.7%; in the assay with EKVX NSCLC it was 60.4%; with SN12C renal, 78.8%; in the assay on UO-31 renal it was 49.7%; in the assay with TK-10 renal it was 127%; with ACHN renal, 75.2%. Besides, the growth is 53.4% in the assay with CAKI-1 renal; 31.1% with CCRF-CEM leukemia; 80% with MOLT-4 leukemia; 16.9% in the assay on SR leukemia; 42.5% in the assay with RPMI-8226 leukemia; 78.2% with OVCAR-8 ovarian. The growth in the assay on OVCAR-5 ovarian is 95.2%; with OVCAR-4 ovarian, 81.9%; in the assay with IGROV1 ovarian it was 77.7%; in the assay with OVCAR-3 ovarian, 48.4%; in the assay with HS 578T breast, 77.9%; in the assay on NCI/ADR-RES ovarian, 57.7%.
As for `N#Cc1c(NC(=O)c2ccccc2I)sc2c1CCCC2`, the growth in the assay with SK-MEL-2 melanoma was 26.4%; with EKVX NSCLC it was 48.5%; with SN12C renal it was 53.5%; in the assay with UO-31 renal it was 58.1%; in the assay on TK-10 renal, 106%; in the assay with ACHN renal it was 50.9%. The growth is 45% with CAKI-1 renal; 23.7% in the assay on CCRF-CEM leukemia; 34.9% in the assay with MOLT-4 leukemia; 38.6% in the assay on SR leukemia; 46.4% with RPMI-8226 leukemia; 51.4% in the assay on OVCAR-8 ovarian. The growth is 70.8% in the assay on OVCAR-5 ovarian; 79.9% in the assay on OVCAR-4 ovarian; 50.6% in the assay on IGROV1 ovarian; 15.7% in the assay on OVCAR-3 ovarian; 32.1% in the assay on HS 578T breast; 13.2% in the assay with NCI/ADR-RES ovarian.
As to `COc1ccccc1NC(=O)Nc1ccc(-c2nc3ccccc3o2)cc1`, the growth in the assay on SK-MEL-2 melanoma is 130%; in the assay with EKVX NSCLC, 92.8%; in the assay with SN12C renal, 98.7%; in the assay with UO-31 renal, 94.5%; in the assay on TK-10 renal, 118%; in the assay on ACHN renal it was 95.4%. Also, the growth with CAKI-1 renal is 103%; in the assay with CCRF-CEM leukemia, 101%; in the assay on MOLT-4 leukemia, 75.1%; with SR leukemia it was 69%; with RPMI-8226 leukemia, 96.7%; in the assay on OVCAR-5 ovarian it was 104%. The growth in the assay with OVCAR-4 ovarian was 95.3%; with IGROV1 ovarian, 104%; with OVCAR-3 ovarian, 109%; in the assay on HS 578T breast, 99%; in the assay with NCI/ADR-RES ovarian it was 98.4%.
`CNCCNc1nc2ccccc2c2c(=O)c3cc(F)ccc3oc12`: the growth is 100% in the assay with SK-MEL-2 melanoma; 71.9% in the assay on EKVX NSCLC; 46.9% in the assay with SN12C renal; 37.7% in the assay on UO-31 renal; 80.2% in the assay on TK-10 renal; 24% in the assay with ACHN renal. Moreover, the growth in the assay on CAKI-1 renal is 45%; in the assay on CCRF-CEM leukemia, 52.4%; in the assay with MOLT-4 leukemia it was 10.7%; in the assay on SR leukemia, 22.7%; in the assay with RPMI-8226 leukemia, 47.8%; in the assay on OVCAR-8 ovarian it was 47%. Besides, the growth in the assay with OVCAR-5 ovarian is 80.4%; in the assay with OVCAR-4 ovarian it was 54.8%; in the assay on IGROV1 ovarian it was 49.6%; with HS 578T breast, 70.6%; in the assay on NCI/ADR-RES ovarian, 47.8%.
On to `CC(=[N-])N1CCC[C@@H](Nc2c3ccccc3nc3ccccc23)C1.[Cl][Pt].[NH-]CCC[NH-]`, for which the growth in the assay with SK-MEL-2 melanoma was 52.4%; with EKVX NSCLC, 52.3%; with SN12C renal, 5.71% (active); with UO-31 renal, 27.4%; in the assay with TK-10 renal it was 1.35% (active); in the assay with ACHN renal, -22.2% (active). Moreover, the growth in the assay with CAKI-1 renal was 15.5%; in the assay with CCRF-CEM leukemia it was 35.4%; in the assay on MOLT-4 leukemia, 14.6%; with SR leukemia, 17.1%; in the assay on RPMI-8226 leukemia, 30.1%; in the assay on OVCAR-8 ovarian, 39.1%. The growth was 39% with OVCAR-5 ovarian; 20.4% in the assay with OVCAR-4 ovarian; 17.2% in the assay on IGROV1 ovarian; 51.7% in the assay on HS 578T breast; 85% in the assay on NCI/ADR-RES ovarian.
`O=C(c1ccccc1)c1ccc(N2C(=O)C3C4c5ccccc5C(/C=C/C(=O)c5ccccn5)(c5ccccc54)C3C2=O)cc1` (configuration not stated): the growth is 74.7% in the assay on SK-MEL-2 melanoma; 27.9% with EKVX NSCLC; 11.3% in the assay with SN12C renal; -37.4% (active) with UO-31 renal; 20.1% with TK-10 renal; -25.4% (active) in the assay on ACHN renal. For the same compound, the growth with CAKI-1 renal is 49.3%; with CCRF-CEM leukemia it was 11.1%; with MOLT-4 leukemia, 16%; in the assay with SR leukemia it was 13.7%; in the assay with RPMI-8226 leukemia it was 3.95% (active); in the assay with OVCAR-8 ovarian, 26.4%. Further, the growth with OVCAR-5 ovarian was 29.9%; in the assay with OVCAR-4 ovarian, 32.4%; in the assay with IGROV1 ovarian, -19.8% (active); with OVCAR-3 ovarian, -54.1% (active); with HS 578T breast, 9.77% (active); in the assay on NCI/ADR-RES ovarian, 20.5%.

The record behind these values is PubChem BioAssay (NCI).
